These results are taken from PubChem BioAssay (EPA / NIEHS).

Inconclusive results are not listed. The source made the active and inactive calls. How the source made its calls, unless noted: active means hit-call score of the fitted dose curve at least 0.9, where 1 is the maximum; inconclusive means response in the unintended direction; inactive means score below 0.9.

The AC50 is the concentration giving half of the maximal activity seen.

A short description of test [1]: CCTE_Deisenroth_5AR_NBTE_donor: CCTE's 5alpha-reductase NanoBRET Target Engagement Assay […], Deisenroth Lab (AID 2284319; active means hit-call score of the fitted dose curve at least 0.9, where 1 is the maximum; inactive means score below 0.9). Conditions: actives raise or lower the signal. Put shortly: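 HEK293T cells transiently expressing SRD5A2-NanoLuc, exposed 5 h to chemicals (8 points, 10 nM - 29.9 uM), with testosterone tracer for the final 2 h. Donor luminescence at 460 nm read after Nano-Glo substrate plus extracellular NanoLuc inhibitor; bidirectional fit versus DMSO.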

Test [2] is described as follows: CCTE_Deisenroth_5AR_NBTE_acceptor: CCTE's 5alpha-reductase NanoBRET Target Engagement Assay - Autofluorescence Screen, Deisenroth Lab (AID 2284321; active means hit-call score of the fitted dose curve at least 0.9, where 1 is the maximum; inactive means score below 0.9;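 further: compound fluorescence in the acceptor channel under 460 nm excitation flags autofluorescence artifacts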). The following applies: actives raise or lower the signal. In short, it runs like this: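 Acceptor fluorescence intensity was read as an artifact-detection endpoint. Test chemicals at an assumed nominal 100 uM were excited at 460 nm across three independent runs. Activity was fitted bidirectionally against DMSO.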

The next test deals with SRD5A2 (gene 6716). Briefly: CCTE_Deisenroth_5AR_NBTE_ratio: CCTE's 5alpha-reductase NanoBRET Target Engagement Assay - Ratio, Deisenroth Lab (AID 2284322; active means hit-call score of the fitted dose curve at least 0.9, where 1 is the maximum; inactive means score below 0.9). Conditions: actives raise or lower the signal. In short, it runs like this:
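HEK293T transiently expressing SRD5A2-NanoLuc; cells exposed to chemical (8-point, 10 nM - 29.9 uM) for 5 h total, testosterone tracer added for final 2 h. NanoBRET acceptor/donor ratio (650/460 nm), bidirectional fit vs DMSO.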
(In BRET a luciferase serves as donor, and the signal depends on an acceptor being close.)

For test [3], the target named is human Retinoic Acid Receptor beta (RARb), RARB (gene 5915) (UniProt P10826). In words: ATG_RARb_TRANS: Attagene TRANS-FACTORIAL HepG2 Assay for human Retinoic Acid Receptor beta (AID 2283004). In short, it runs like this: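 Transient transfection of HepG2 with multiple reporter units → chemical dosing, 24 h → total RNA isolation → RT with oligo(dT) → reporter-specific PCR, 6-FAM primer extension, HpaI digest → capillary electrophoresis. Positive direction vs DMSO control.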

Test [4] relates to guinea pig Dopamine Transporter (DAT), gene 100714898. Briefly: NVS_TR_gDAT: NovaScreen (NVS) Transporter Assay for guinea pig Dopamine Transporter (DAT) (AID 2283369).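 Further: active compounds lower bound radioligand signal relative to DMSO.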 In short, it runs like this:
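Scintillation counts of filter-retained radioligand report binding to guinea pig striatal membranes after 2 h. Activity scored as signal loss relative to DMSO, first at 25 uM in duplicate, then in concentration series to 50 uM.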

The nature of test [5]: CEETOX_H295R_ANDR: CeeTox H295R High-throughput Steroidogenesis Assay for Androstenedione (ANDR) (AID 2283436; active means hit-call score of the fitted dose curve at least 0.9, where 1 is the maximum; inactive means score below 0.9;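 further: human H295R adrenal cells exposed for 48 h with androstenedione measured in medium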). Conditions: actives raise or lower the signal. Put shortly:
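H295R cells, following OECD 456 with minor changes, exposed to chemicals for 48 h. Androstenedione in the medium was quantified by HPLC-MS/MS after MTBE extraction. Fitting was bidirectional versus DMSO; chemicals were diluted until MTT viability was ≥70%.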

A short description of test [6]: CEETOX_H295R_ESTRADIOL: CeeTox H295R High-throughput Steroidogenesis Assay for Estradiol (AID 2283440; active means hit-call score of the fitted dose curve at least 0.9, where 1 is the maximum; inactive means score below 0.9;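 further: estradiol secreted into medium quantified by LC-MS/MS after dansyl derivatisation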). The following applies: actives raise or lower the signal. Put shortly:
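Estradiol secreted into the medium was measured by tandem mass spectrometry after liquid-liquid extraction and dansylation. Human H295R cells had been forskolin-primed (10 uM, 48 h) before a 48 h chemical exposure with 0.1% DMSO.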

The nature of test [7]: CEETOX_H295R_ESTRONE: CeeTox H295R High-throughput Steroidogenesis Assay for Estrone (AID 2283441; active means hit-call score of the fitted dose curve at least 0.9, where 1 is the maximum; inactive means score below 0.9;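 further: estrone secreted into medium measured by LC-MS/MS after dansyl derivatization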). Conditions: actives raise or lower the signal. In short, it runs like this: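 H295R cells prestimulated 48 h with 10 uM forskolin, then exposed 48 h to chemicals in 0.1% DMSO final; estrone in medium extracted with MTBE, dansyl-derivatized, quantified by HPLC-MS/MS; bidirectional fitting versus DMSO, viability by MTT.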

A short description of test [8]: CEETOX_H295R_TESTO: CeeTox H295R High-throughput Steroidogenesis Assay for Testosterone (TESTO) (AID 2283457; active means hit-call score of the fitted dose curve at least 0.9, where 1 is the maximum; inactive means score below 0.9). Conditions: actives raise or lower the signal. In short, it runs like this: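 H295R, passage ≤10, 48 h dosing; media extracted with MTBE → HPLC-MS/MS for testosterone; 7-pt standard curve sets LLOQ/ULOQ; bidirectional fit vs DMSO; MTT viability same wells.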

The target in test [9] is human CYP2C9, CYP2C9 (gene 1559) (UniProt P11712). Briefly: NVS_ADME_hCYP2C9: NovaScreen (NVS) CYP450-related Enzyme Activity (ADME) Assay for human CYP2C9 (AID 2283108). In short, it runs like this:
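Recombinant human CYP2C9 expressed in SF9 cells, fluorogenic substrate, fluorescence read 0.75 h after dosing. Chemicals first run in duplicate at 10 uM, with actives followed in concentration series; loss of signal versus acetonitrile baseline.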

The target of test [10] is Cytochrome P450 2C19 (Homo sapiens) (UniProt P33261). In words: NVS_ADME_hCYP2C19: NovaScreen (NVS) CYP450-related Enzyme Activity (ADME) Assay for human CYP2C19 (AID 2283113).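 Further: potency for inhibition seen as loss of fluorescent signal.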 Put shortly:
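Fluorescence intensity was measured 1 hour after chemicals were added to insect-cell-derived recombinant CYP2C19 with fluorogenic substrate. Decreased signal versus acetonitrile control was taken as reduced enzyme activity; initial testing used 10 uM in duplicate.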

Test [11] addresses human Peroxisome Proliferator-activated Receptor alpha (PPARa), PPARA (gene 5465) (UniProt Q07869). In words: NVS_NR_hPPARa: NovaScreen (NVS) Nuclear Receptor Binding Assay for human Peroxisome Proliferator-activated Receptor alpha (PPARa) (AID 2283359).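 Further: activity means loss of TR-FRET signal versus DMSO baseline.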 Put shortly:
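Cell-free TR-FRET binding assay with extracted PPARα protein, read 1 h after dosing. Primary screen in duplicate at 25 uM, with actives retested in concentration series. Loss of signal versus DMSO.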

The subject of test [12] is Thyroperoxidase (TPO), gene 54314. Briefly: CCTE_Simmons_AUR_rTPO: CCTE's Amplex UltraRed Assay for Thyroperoxidase (TPO) Inhibition, Simmons Lab (AID 2283662).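 Further: potency for loss of signal meaning inhibition of peroxidase activity.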 Put shortly: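 Rat thyroid microsomes (5 ug protein) with 25 uM Amplex UltraRed and 300 uM H2O2 in 200 mM phosphate buffer, 30 min at 37C in dark; fluorescence 544/590 nm. Eight concentrations, 5 nM–87.5 uM final, 0.5% DMSO, triplicate biological replicates.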

The nature of test [13]: CCTE_Simmons_CellTiterGLO_HEK293T: Viability Assessment in CCTE's Assays for Thyroperoxidase (TPO) Inhibition, Simmons Lab (AID 2283665).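 Further: cells exposed to compound for 24 h before readout; actives reduce ATP signal below DMSO vehicle meaning cytotoxicity.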 Put shortly:
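HEK293T cells in DMEM with 1% FBS, dosed 24 h at 37C with 8 concentrations, 5 nM–87.5 uM final, 0.5% DMSO. ATP measured by CellTiter Glo luminescence; loss of signal vs DMSO, three biological replicates.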
(In general: ATP-based viability assays read luminescence as a measure of living cells.)

Test [14] has as its target Luciferin 4-monooxygenase (Photinus pyralis) (UniProt P08659). Briefly: CCTE_Simmons_QuantiLum_inhib_2: CCTE's Firefly Luciferase Inhibition Assay, Simmons Lab (AID 2283767). Put shortly:
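Cell-free recombinant firefly luciferase (5 ng/well) in 200mM potassium phosphate with 1 mg/ml BSA, 30 min at 37C with 8 concentrations from 5 nM to 87.5 uM [final], 0.5% DMSO. Luminescence read after D-luciferin (150uM)/dATP (147uM) reagent injection, pH 7.8; triplicates.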

The target in test [15] is zebrafish Estrogen Receptor (ESR1), esr1 (gene 259252) (UniProt P57717). Briefly: ATG_zfER1_XSP1: Attagene TRANS-FACTORIAL Multi-Species (XSP1) HepG2 Assay for zebrafish Estrogen Receptor (ESR1) (AID 2283772). In short, it runs like this: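 Transfect HepG2 with GAL4-UAS multi-reporter constructs; treat 24 h (medium carries 3 nM 6-alpha-fluorotestosterone); extract RNA, reverse-transcribe, PCR-amplify, FAM-label, digest with HpaI; resolve by capillary electrophoresis and compare against DMSO baseline.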

For test [16], the system named is zebrafish Estrogen Receptor (ESR2B), gene 317733. In words: ATG_zfER2b_XSP1: Attagene TRANS-FACTORIAL Multi-Species (XSP1) HepG2 Assay for zebrafish Estrogen Receptor (ESR2B) (AID 2283773). In short, it runs like this: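 HepG2 cells transiently transfected with GAL4-UAS reporter units for chimeric zebrafish ER2b-Gal4, with 3 nM 6-alpha-fluorotestosterone present; reporter mRNA measured 24 h after dosing by RT-PCR and capillary electrophoresis, gain versus DMSO.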

For test [17], the system named is frog Estrogen Receptor (ESR1), gene 398734. Briefly: ATG_frER1_XSP1: Attagene TRANS-FACTORIAL Multi-Species (XSP1) HepG2 Assay for frog Estrogen Receptor (ESR1) (AID 2283777). Put shortly:
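HepG2 cells transiently transfected with frog ER–GAL4 chimera and GAL4-UAS reporter, with 3 nM 6-alpha-fluorotestosterone present; 24 h dosing, reporter mRNA quantified by RT-PCR and capillary electrophoresis, gain of signal versus DMSO.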

The target of test [18] is Peroxisome proliferator-activated receptor gamma (Homo sapiens) (UniProt P37231). Briefly: ATG_hPPARg_XSP1: Attagene TRANS-FACTORIAL Multi-Species (XSP1) HepG2 Assay for human Peroxisome Proliferator-activated Receptor gamma (PPARg) (AID 2283800). In short, it runs like this:
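HepG2 cells transiently transfected with GAL4-UAS reporter units carrying chimeric NR-Gal4 proteins; 3 nM 6-alpha-fluorotestosterone present. After 24 h dosing, reporter mRNA quantified by RT-PCR and capillary electrophoresis; gain of signal relative to DMSO.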

The target of test [19] is mouse Peroxisome Proliferator-activated Receptor gamma (PPARg), Pparg (gene 19016) (UniProt P37238). Briefly: ATG_mPPARg_XSP1: Attagene TRANS-FACTORIAL Multi-Species (XSP1) HepG2 Assay for mouse Peroxisome Proliferator-activated Receptor gamma (PPARg) (AID 2283802). In short, it runs like this: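 HepG2 cells transiently transfected with GAL4-UAS reporter units driven by mouse PPARg–GAL4 chimera; 3 nM 6-alpha-fluorotestosterone present. After 24 h dosing, reporter mRNA quantified by RT-PCR, fluorescent labelling and capillary electrophoresis; gain of signal versus DMSO.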
Sequence of mouse Peroxisome Proliferator-activated Receptor gamma (PPARg), Pparg (gene 19016) (P37238 whole entry, looked up, the tested form may be a part): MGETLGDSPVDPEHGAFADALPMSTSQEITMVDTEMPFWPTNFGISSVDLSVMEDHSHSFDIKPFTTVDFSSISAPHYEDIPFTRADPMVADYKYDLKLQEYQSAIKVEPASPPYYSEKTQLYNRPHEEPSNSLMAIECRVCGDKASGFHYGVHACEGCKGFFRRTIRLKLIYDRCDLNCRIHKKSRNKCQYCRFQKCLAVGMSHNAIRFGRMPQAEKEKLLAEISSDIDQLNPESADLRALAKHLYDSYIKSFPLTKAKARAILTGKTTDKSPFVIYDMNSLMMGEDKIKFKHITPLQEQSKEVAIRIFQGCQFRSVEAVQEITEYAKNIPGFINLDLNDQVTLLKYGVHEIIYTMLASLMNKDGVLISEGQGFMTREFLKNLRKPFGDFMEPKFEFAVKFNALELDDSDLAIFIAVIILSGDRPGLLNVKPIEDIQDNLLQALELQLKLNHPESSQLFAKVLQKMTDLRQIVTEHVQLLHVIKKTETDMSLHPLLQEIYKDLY

Sequence of Luciferin 4-monooxygenase (Photinus pyralis) (P08659 whole entry, looked up): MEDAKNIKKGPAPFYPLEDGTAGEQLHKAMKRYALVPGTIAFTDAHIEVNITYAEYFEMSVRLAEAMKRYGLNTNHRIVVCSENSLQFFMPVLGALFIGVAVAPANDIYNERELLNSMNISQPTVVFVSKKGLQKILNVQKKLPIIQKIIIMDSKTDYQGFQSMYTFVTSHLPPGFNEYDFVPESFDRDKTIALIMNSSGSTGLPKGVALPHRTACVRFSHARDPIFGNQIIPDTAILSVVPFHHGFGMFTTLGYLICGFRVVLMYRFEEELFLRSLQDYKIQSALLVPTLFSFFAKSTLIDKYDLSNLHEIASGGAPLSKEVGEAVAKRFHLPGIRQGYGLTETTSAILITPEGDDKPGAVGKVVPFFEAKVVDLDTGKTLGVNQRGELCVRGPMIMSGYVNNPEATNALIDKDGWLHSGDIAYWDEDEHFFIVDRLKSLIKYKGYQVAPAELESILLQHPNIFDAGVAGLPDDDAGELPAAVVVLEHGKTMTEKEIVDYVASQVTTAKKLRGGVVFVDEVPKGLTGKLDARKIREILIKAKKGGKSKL
Sequence of human CYP2C9, CYP2C9 (gene 1559) (P11712 whole entry, looked up): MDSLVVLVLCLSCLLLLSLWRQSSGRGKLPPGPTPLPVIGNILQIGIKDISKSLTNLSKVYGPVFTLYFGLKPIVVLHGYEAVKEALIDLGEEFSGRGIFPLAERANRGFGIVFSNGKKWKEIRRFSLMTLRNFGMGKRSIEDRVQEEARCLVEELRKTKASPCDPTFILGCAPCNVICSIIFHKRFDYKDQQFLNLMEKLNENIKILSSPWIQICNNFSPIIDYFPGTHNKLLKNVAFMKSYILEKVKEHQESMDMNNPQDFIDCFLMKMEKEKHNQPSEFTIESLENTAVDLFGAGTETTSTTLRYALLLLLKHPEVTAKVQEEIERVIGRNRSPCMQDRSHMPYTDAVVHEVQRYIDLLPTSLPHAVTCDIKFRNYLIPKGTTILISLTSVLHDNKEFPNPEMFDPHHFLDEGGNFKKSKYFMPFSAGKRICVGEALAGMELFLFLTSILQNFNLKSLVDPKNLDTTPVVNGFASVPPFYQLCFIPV
Sequence of human Peroxisome Proliferator-activated Receptor alpha (PPARa), PPARA (gene 5465) (Q07869 whole entry, looked up): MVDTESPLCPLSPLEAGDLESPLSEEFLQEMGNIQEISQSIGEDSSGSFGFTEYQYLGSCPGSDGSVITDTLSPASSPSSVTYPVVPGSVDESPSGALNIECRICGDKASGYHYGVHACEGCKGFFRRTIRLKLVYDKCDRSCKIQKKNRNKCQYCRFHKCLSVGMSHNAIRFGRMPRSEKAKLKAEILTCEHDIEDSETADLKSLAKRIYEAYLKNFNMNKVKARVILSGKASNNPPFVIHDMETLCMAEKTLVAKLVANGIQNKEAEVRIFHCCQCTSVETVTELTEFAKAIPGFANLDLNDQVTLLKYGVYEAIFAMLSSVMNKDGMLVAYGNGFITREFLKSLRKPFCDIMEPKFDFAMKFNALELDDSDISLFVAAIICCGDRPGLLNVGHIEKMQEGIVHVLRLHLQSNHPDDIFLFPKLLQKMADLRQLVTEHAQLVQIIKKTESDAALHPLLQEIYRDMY
Sequence of human Retinoic Acid Receptor beta (RARb), RARB (gene 5915) (P10826 whole entry, looked up): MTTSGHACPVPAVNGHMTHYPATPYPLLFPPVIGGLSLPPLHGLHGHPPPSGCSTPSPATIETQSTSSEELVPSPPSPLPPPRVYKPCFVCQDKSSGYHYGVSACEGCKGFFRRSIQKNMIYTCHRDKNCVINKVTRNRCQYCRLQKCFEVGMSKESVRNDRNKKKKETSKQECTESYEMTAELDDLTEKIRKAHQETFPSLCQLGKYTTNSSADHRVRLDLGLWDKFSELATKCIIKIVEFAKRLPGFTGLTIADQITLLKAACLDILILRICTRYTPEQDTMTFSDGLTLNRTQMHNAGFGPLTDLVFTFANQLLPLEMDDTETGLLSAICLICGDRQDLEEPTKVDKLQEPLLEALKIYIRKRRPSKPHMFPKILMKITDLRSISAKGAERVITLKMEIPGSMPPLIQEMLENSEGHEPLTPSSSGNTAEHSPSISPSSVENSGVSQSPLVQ
Sequence of Peroxisome proliferator-activated receptor gamma (Homo sapiens) (P37231 whole entry, looked up, the tested form may be a part): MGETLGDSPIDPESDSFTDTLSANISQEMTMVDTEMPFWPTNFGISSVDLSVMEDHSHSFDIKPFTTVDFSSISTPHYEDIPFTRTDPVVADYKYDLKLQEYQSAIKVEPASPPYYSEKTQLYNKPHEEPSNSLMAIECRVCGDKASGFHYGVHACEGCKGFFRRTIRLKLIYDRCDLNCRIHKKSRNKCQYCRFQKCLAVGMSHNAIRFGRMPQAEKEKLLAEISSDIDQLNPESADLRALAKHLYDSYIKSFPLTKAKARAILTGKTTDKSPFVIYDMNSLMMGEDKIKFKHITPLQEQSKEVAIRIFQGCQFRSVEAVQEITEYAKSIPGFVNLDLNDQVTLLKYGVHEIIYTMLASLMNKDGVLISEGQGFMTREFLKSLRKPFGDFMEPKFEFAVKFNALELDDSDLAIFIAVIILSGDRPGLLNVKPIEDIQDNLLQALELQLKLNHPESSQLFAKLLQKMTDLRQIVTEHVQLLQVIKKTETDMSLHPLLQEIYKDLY
Sequence of zebrafish Estrogen Receptor (ESR1), esr1 (gene 259252) (P57717 whole entry, looked up, the tested form may be a part): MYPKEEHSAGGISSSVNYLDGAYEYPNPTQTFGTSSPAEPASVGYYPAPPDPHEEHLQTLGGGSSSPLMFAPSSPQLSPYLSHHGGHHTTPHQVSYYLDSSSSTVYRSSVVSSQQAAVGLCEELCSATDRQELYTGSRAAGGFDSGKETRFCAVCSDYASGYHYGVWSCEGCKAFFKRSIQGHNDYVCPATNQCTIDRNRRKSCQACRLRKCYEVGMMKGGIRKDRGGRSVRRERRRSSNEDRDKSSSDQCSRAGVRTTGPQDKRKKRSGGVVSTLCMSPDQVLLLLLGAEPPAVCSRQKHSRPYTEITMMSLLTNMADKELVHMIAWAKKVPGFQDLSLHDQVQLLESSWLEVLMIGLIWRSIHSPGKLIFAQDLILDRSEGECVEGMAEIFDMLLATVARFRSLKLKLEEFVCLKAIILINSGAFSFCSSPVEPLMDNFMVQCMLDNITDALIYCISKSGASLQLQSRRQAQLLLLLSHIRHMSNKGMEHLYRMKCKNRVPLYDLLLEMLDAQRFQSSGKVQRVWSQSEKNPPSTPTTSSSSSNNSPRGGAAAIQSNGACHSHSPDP

In the case of `O=P(O)(Oc1ccccc1)Oc1ccccc1`, the outcome (in test [1]; in test [2]; in the test on SRD5A2 (gene 6716)) was inactive.

As to `N#Cc1cc(I)c(O)c(I)c1`, in test [3], the compound was classed as inactive.

Turning to `CC(C)(C)C(O)C(Oc1ccc(-c2ccccc2)cc1)n1cncn1` (stereo not given), the AC50 was 18 µM (active) in test [4] and 0.114 µM (active) in test [5]. Moreover, the compound was classed as inactive in [6], in test [7] and in test [8].

In the case of `CC(C)(c1cc(Cl)c(O)c(Cl)c1)c1cc(Cl)c(O)c(Cl)c1`, the AC50 in test [9] was 2.29 µM (active); in test [10], 0.992 µM (active); in test [11], 20.2 µM (active); in [12], 19.8 µM (active); in [13] it was 90.8 µM (active); in test [16], 9.75 µM (active). Moreover, the figures for the concentration at half-maximal activity (AC50) in test [18] and in test [19] were 2.73 µM (active) and 2.92 µM (active), respectively. The outcome in test [14], in test [15] and in [17] was inactive.
